Screens (PubChem BioAssay)
Autofluor 339: intrinsic fluorescence of library compounds, ex339/em460 – biochemical, MLSMR library, data from DPM-DC assay, artefact control, profiling panel | compound autofluorescence, ex339/em460 nm, NADH buffer; active compounds read high; 1 = no-compound wells, NADH background | fluorescence fold increase at 10 µM | 65,000 tested, 5.5% active | AID 709;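 active = at 10 µM, mean starting fluorescence two-fold or more over control wells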;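 note: signal is the first read of a kinetic run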
NADH enzymes: inhibition of NAD/NADH coupling enzymes, library profiling | coupled PK/LDH NADH assays, four targets | IC50, µM (highest dose often 10 µM) | 65,000 tested, 0.02% active;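 active = single-dose screening hits from any of four coupled enzyme assays that gave an IC50 when retested across doses; inconclusive = no clear call, values can overlap the other calls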;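 note: the DPM-DC format reads NADH fluorescence rather than 340 nm absorbance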
M1 antag: blocks the rat M1 muscarinic receptor response to acetylcholine; 64,000 tested, 3.4% active; B-score at 10 µM; CHO-M1 cells, Fluo-4 calcium, ACh EC80 antagonist mode; active compounds read low;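 active = calcium fluorescence response, raw or row-and-column corrected B-score, differing from the plate sample mean either way at a set confidence level, mostly lower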
Target sequence (P08482 whole entry, looked up): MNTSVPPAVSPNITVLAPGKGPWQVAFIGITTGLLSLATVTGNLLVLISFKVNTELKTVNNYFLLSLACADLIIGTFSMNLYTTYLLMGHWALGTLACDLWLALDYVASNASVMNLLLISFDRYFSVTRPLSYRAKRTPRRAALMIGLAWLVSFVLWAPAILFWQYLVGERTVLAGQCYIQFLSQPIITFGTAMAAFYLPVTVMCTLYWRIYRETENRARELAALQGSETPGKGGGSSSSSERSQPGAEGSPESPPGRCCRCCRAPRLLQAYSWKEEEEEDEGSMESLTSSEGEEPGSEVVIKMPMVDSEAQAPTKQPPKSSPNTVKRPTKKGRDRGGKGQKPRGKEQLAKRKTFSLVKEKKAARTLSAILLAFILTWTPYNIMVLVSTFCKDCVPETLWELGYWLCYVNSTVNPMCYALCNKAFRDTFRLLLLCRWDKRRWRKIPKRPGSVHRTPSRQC
mHtt clearance: compounds clearing mutant huntingtin protein; HeLa Exon1htt(103Q)mCFP, aggregate imaging; zero = plate's median compound well; inhibition, % at 1.5 µM; 47,000 tested, 0.42% active; AID 853;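 active = inhibition of aggregate fluorescence above about 70%, also judged a hit by eye on the cell image, limit read from the data, passing the limit was not always enough; inconclusive = no rule stated for this call; inactive = not judged a hit on image review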;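 note: cells exposed to compound for three days before fixation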
Abs 340nm: compounds absorbing at 340 nm. compound absorbance at 340 nm, fold over control. fold change at 10 µM. 65,000 tested, under 10 active. AID 708;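 active = at 10 µM dose, initial 340 nm absorbance at least 2 fold that of control wells; inactive = change under 2 fold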;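 note: initial absorbance extrapolated from kinetic A340 decline of NADH oxidation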
M1 ag: M1 muscarinic receptor agonism. 64,000 tested, 3% active. B-score at 10 µM. AID 626. CHO-M1 cells, Fluo-4 calcium fluorescence, agonist mode; active compounds read high;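 active = fluorescence rise, raw or as B-score row- and column-corrected plate score, outside the 99.7% band of its plate's samples, either direction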
M1 agonist conf: confirmation of rat M1 muscarinic receptor agonists. AID 1488. 1,700 tested, 19% active. shares compounds with M1 ag. CHO-M1 cells, Fluo-4 calcium fluorescence, agonist mode; actives lie on both sides. fluorescence change (max-min) at 10 µM;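 active = fluorescence change differs from the solvent-only DMSO control mean at a set confidence level in both duplicate runs; inconclusive = differs from solvent-only control mean in just one of two runs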;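 note: an EC20 dose of acetylcholine follows compound addition during the same imaging run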
M4 ag counter: rat M4 muscarinic agonism, M1 counter-screen; fluorescence change (max-min) at 10 µM; shares compounds with M1 ag; CHO M4/Gqi5 cells, Fluo-4 calcium fluorescence, agonist mode; actives lie on both sides; 1,700 tested, 9% active;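 active = fluorescence change differing from the plate's solvent-only control wells at 99.7% confidence in both duplicates, whether higher or lower; inconclusive = differs from solvent controls in only one of two duplicates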
M1 antag confirm: confirmation of rat M1 muscarinic receptor antagonists; 1,700 tested, 43% active; calcium response (max-min fluorescence) at 10 µM; AID 677; shares compounds with M1 antag; CHO-M1 cells, Fluo-4 calcium, ACh EC80 antagonism; active compounds read low;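 active = calcium response below the same-plate mean of wells given acetylcholine alone at its 80%-effect dose, minus 3 SD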
mGluR4 antag: mGluR4 (human) activity, M1 antagonist secondary assay; 1,700 tested, 0.9% active; fluorescence response (max-min) at 10 µM; CHO-mGluR4 calcium flux, Fluo-4 fluorescence, glutamate EC80; active compounds read low; AID 678; shares compounds with M1 antag;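 active = fluorescence response below the plate's average for near-maximal glutamate wells, less 3 SD of those wells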;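 note: raw unnormalized fluorescence span taken in the window right after glutamate addition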
Each line names hits and unclear results; the compound was inactive in the other large screens (follow-up assays come after a bar, where shown). Compounds with a hit are over-represented: about 9.3% of the library has one in this group of screens.

CCOC(=O)C1(c2ccccc2)CCN(Cc2cccc(C(=O)O)c2)CC1	M1 antag -3.8 | M1 antag confirm inactive | mGluR4 antag inactive
CC(C(N)=O)N1CC(c2ccc(Cl)cc2)CC1=O (configuration not stated)	none (no result: mHtt clearance)
O=C(c1cc(-c2ccccc2)nc2ccccc12)N1CCC2(CC1)OCCO2	M1 ag 4.3 | M1 agonist conf inactive | M4 ag counter inactive
COCCNC(=O)c1c(NC(=O)c2ccco2)n(Cc2ccccc2)c2nc3ccccc3nc12	Autofluor 339 3.8, M1 ag 3.6 (no result: mHtt clearance) | M1 agonist conf inactive | M4 ag counter inactive
CN1C2CCC1CC(OC(=O)c1ccc(Cl)cc1)C2 (configuration not stated)	M1 antag -19 (no result: mHtt clearance) | M1 antag confirm 61 | mGluR4 antag inactive
CN1CCN(c2nc3ccccc3c(=O)n2-c2ccccc2)CC1	none (no result: mHtt clearance)
CCOc1cc(-c2nc3c(C)cccn3c2NCC2CCCO2)ccc1O (configuration not stated)	Autofluor 339 3.9
Cn1c(=O)cc(SCC(=O)N2CCC3(CC2)OCCO3)c2ccccc21	none
CCOC(=O)C1=C(C)N(C)C2(C)CC1c1ccccc1O2 (configuration not stated)	M1 antag -2.4 (no result: mHtt clearance) | M1 antag confirm inactive | mGluR4 antag inactive
CCN1CCN(Cc2ccc(C)cc2)CC1	none (no result: mHtt clearance)
O=c1[nH]c(=O)n(CCC2=CCCCC2)c(O)c1C=NCCN1CCNCC1	none
CN(C)c1ccc(N=Cc2c(O)n(CCC3=CCCCC3)c(=O)[nH]c2=O)cc1	M1 ag 7.9 | M1 agonist conf inconclusive | M4 ag counter inactive
Cc1cccn2c(NCC3CCCO3)c(C(C)C)nc12 (configuration not stated)	Autofluor 339 3.6 (no result: mHtt clearance)
CCC(=Nc1ccccc1NC(C)=O)c1c(O)n(C)c(=O)n(C)c1=O	none
CCOC(=O)C1CCN(C(C)C(=O)c2c(C)[nH]c3cc(C)ccc23)CC1 (configuration not stated)	M1 antag -4.3 (no result: mHtt clearance) | M1 antag confirm 445 | mGluR4 antag inactive
C=CCn1c(O)c(C=Nc2ccc(N(CC)CC)cc2)c(=O)[nH]c1=O	M1 ag 17 (no result: mHtt clearance) | M1 agonist conf inactive | M4 ag counter inactive
Cc1ccc(-n2c(O)c(C=NCc3cccnc3)c(=O)[nH]c2=O)cc1C	none
CCCCCCOc1ccc(CN2CCN(C)CC2)cc1	M1 antag -3.3 | M1 antag confirm 502 | mGluR4 antag inactive
CCOc1ccc(-n2c(O)c(C=NCCN(CC)CC)c(=O)[nH]c2=O)cc1	none
O=c1[nH]c(=O)n(-c2ccc(F)cc2)c(O)c1C=Nc1ccccc1N1CCCC1	M1 ag 4.2 | M1 agonist conf inactive | M4 ag counter inconclusive
CC1CN=C(Nc2ccccc2)S1 (configuration not stated)	none
Cn1c2ccccc2c2c(C(=O)N3CCC4(CC3)OCCO4)cn(C3CCCC3)c(=O)c21	Autofluor 339 2.1, M1 ag 14 | M1 agonist conf inactive | M4 ag counter inactive
CC(Oc1ccc(-c2ccccc2)cc1)C(=O)O (configuration not stated)	none
O=C1NC(=O)C(CCc2ccncc2)(C2CCCCC2)C(=O)N1	M1 antag -4.6 (no result: mHtt clearance) | M1 antag confirm 550 | mGluR4 antag inactive
CN(CC1COc2ccccc2O1)c1nc(-c2cccnc2)nc2ccccc12 (configuration not stated)	M1 antag -3.9 | M1 antag confirm inactive | mGluR4 antag inactive
CN1C(=O)C(Cc2c[nH]c3ccccc23)C(=O)N(C)C1=O	none (no result: mHtt clearance)
c1ccc(C2=NP(N3CCOCC3)(N3CCOCC3)=NC(N3CCOCC3)=N2)cc1	none (no result: mHtt clearance)
C[N+]1(C)[C@@H]2CC[C@H]1CC(OC(=O)C(CO)c1ccccc1)C2 (some centres not stated)	M1 antag -17 (no result: mHtt clearance) | M1 antag confirm 12 | mGluR4 antag inactive
Cn1cccc1CN1CCN(C(=O)COc2ccccc2)CC1	none
FC(F)(F)/C(=N\P(=S)(N1CCOCC1)N1CCOCC1)N1CCOCC1	none
CC(=NCCCN1CCOCC1)c1c(O)[nH]c(=O)[nH]c1=O	M1 ag 1.5 | M1 agonist conf inconclusive | M4 ag counter inactive
Cc1cc2c(C(F)(F)F)cc(=O)oc2c2c1NCCC2	M1 ag 205 (no result: mHtt clearance) | M1 agonist conf 1315 | M4 ag counter 1119
CCN(CC)c1ccc(N=Cc2c(O)n(CCC3=CCCCC3)c(=O)[nH]c2=O)cc1	M1 ag 109 (no result: mHtt clearance) | M1 agonist conf 578 | M4 ag counter 627
Cc1ccc(-n2c(O)c(C=Nc3ccccc3N)c(=O)[nH]c2=O)cc1C	none
COc1cc(CN2CCN(C(=O)COc3ccccc3)CC2)cc(OC)c1OC	none (no result: mHtt clearance)
CC1CN=C(Nc2ccc(N(C)C)cc2)S1 (configuration not stated)	M1 antag -2.1 | M1 antag confirm inactive | mGluR4 antag inactive
O=C(c1cnn2c(C(F)(F)F)cc(-c3ccccc3)nc12)N1CCC2(CC1)OCCO2	none (no result: Autofluor 339, NADH enzymes, M1 antag, Abs 340nm, M1 ag)
CCNCC1(c2ccc(OC)c(OC)c2)CCCC1	M1 antag -15, M1 ag 47 (no result: mHtt clearance) | M1 agonist conf inactive | M4 ag counter inactive
Cc1nn(-c2ccccc2)c2c1C(c1ccc3c(c1)OCO3)SCC(=O)N2 (configuration not stated)	none
Cn1nc(-c2ccc(OCC(=O)N3CCN(Cc4ccccc4)CC3)cc2)c2ccccc2c1=O	M1 antag -2, M1 ag 5.4 | M1 agonist conf inconclusive | M4 ag counter inactive
CCCS(=O)(=O)N1CCCC(C(=O)N2CCC3(CC2)OCCO3)C1 (configuration not stated)	M1 ag 2 | M1 agonist conf inactive | M4 ag counter inactive
CC12CN3CC(C)(CN(C1)C3c1ccco1)C2=O (configuration not stated)	none (no result: mHtt clearance)
COc1ccc(OC)c(-n2c(O)c(C=NCc3ccc4c(c3)OCO4)c(=O)[nH]c2=O)c1	none
COC(=O)C1=C(N)Oc2c(c(=O)oc3ccccc23)[C@]12C(=O)N(C)c1ccccc12	none (no result: mHtt clearance)
